DRD3 antagonist = antagonists of human D3 dopamine receptor | D3R cells, DiscoveRx beta-arrestin luminescence, antagonist mode; active compounds read low | max response, negative = inhibition, % | 360,000 compounds, 2.5% hits | AID 652054; in the data active means max response below about -50%; inconclusive means no clear call, values can overlap the other calls; further: on the % scale 0 is the no-effect control and ±100 the full control effect
Target sequence (P35462 whole entry, looked up): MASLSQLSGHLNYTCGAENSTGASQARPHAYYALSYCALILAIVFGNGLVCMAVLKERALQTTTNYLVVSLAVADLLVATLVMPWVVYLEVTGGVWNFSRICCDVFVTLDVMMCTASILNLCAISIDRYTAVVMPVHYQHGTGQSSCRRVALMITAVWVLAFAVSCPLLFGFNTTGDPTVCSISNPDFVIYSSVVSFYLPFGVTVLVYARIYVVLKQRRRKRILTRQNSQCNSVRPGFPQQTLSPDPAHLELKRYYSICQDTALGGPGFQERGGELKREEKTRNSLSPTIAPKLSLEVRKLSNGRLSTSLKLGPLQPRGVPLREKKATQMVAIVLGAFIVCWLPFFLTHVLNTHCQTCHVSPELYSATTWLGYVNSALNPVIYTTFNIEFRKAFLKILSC
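Cells plated overnight at 1500 cells/well, then exposed to library compounds with dopamine controls for 90 minutes at 37 degrees C. DiscoveRx reagent added for 30–60 minutes at room temperature; luminescence read, quantitative HTS format.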
SW480 rerep = induces DNA re-replication in SW480 colon adenocarcinoma cells; SW480 DNA re-replication, Hoechst DNA content imaging, 48 h; Potency, µM (series often up to 46.1 µM), for the others: at the top dose re-replication activation, usual class: activators; 340,000 compounds, 1.8% hits; AID 624297; further: potency means the concentration at half of the fitted maximal effect; % of control where 0% means no effect; nearly all actives have a fitted effect of over 55% in size
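Compounds, transferred as 23 nL by pin tool, were incubated with cells for 48 hr; DNA content per nucleus was then quantified by Hoechst staining and fluorescence plate imaging.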
KB-3-1 cytotox = kills parental KB-3-1 adenocarcinoma cells; KB-3-1 viability, CellTiter-Glo ATP luminescence, 72 h; Potency, µM (highest dose often 46.1 µM), hits mostly cytotoxic; 400,000 compounds, 1.4% hits; further: potency means the concentration at half of the fitted maximal effect; on the % scale 0 is the no-effect control and ±100 the full control effect; nearly all actives have a fitted effect of over 60% in size
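Luminescent ATP read-out (CellTiter-Glo) measures survival of drug-naive KB-3-1 cells after 72 h compound exposure at 37 °C. Titration series was screened from lowest to highest concentration, with DMSO vehicle plates as background controls.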
MCF10A rereplic = induces DNA re-replication in MCF 10a normal breast cells. MCF 10A DNA re-replication, Hoechst nuclear intensity, 48 h. Potency, µM (highest dose often 46.1 µM), inactives show top-dose activity, positive = re-replication, hits mostly activators. 350,000 compounds, 2.9% hits. AID 624296; further: potency means the concentration at half of the fitted maximal effect; % of control where 0% means no effect; nearly all actives have a fitted effect of over 50% in size
D3 ag = activates the human D3 dopamine receptor. AID 652048. D3R DiscoveRx beta-arrestin cells, luminescence, 90 min. 410,000 compounds, 0.58% hits. max activation, %; in the data active means max activation above about 30%; further: 0% is about no effect
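Agonist mode: compounds and dopamine controls were applied to plated cells for 90 min at 37 degrees C after an overnight attachment at 1500 cells/well. Luminescent read-out followed 30 - 60 minutes at room temperature with DiscoveRx detection reagent.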
KB-V1 cytotox = KB-V1 MDR subline cytotoxicity. KB-V1 MDR cells viability, CellTiter-Glo, 72 h. 400,000 compounds, 3.4% hits. Potency, µM (highest dose often 46.1 µM), most hits filed as cytotoxic; further: potency means the concentration at half of the fitted maximal effect; on the % scale 0 is the no-effect control and ±100 the full control effect; nearly all actives have a fitted effect of over 60% in size
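Readout: CellTiter-Glo luminescence, 10 min after addition. Cells: KB-V1 MDR subline, 72 h at 37 degrees C with compound. Analysis: corrected, normalized data fitted to concentration-effect curves.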
* marks the source's active call; other numbers are inactive results; i = inactive; ? = inconclusive; / = not tested or not shown. Sampled rows, rich in hits. Any-hit rate of the full collection: about 8.9%. Unless noted, the call rests on the fitted dose curve; in most records, active means well fitted curve in the direction sought with a large enough effect; inconclusive means small, poorly fitted or top-dose-only effect, or another doubt; inactive means no such curve, though single readings can be large; an effect the other way counts as inactive or inconclusive.

SMILES | DRD3 antagonist | SW480 rerep | KB-3-1 cytotox | MCF10A rereplic | D3 ag | KB-V1 cytotox
COc1ccc(-c2nc3scc(-c4ccccc4)n3n2)cc1 | 21 | ? | ? | 3% | -2 | 18µM*
COc1ccc(N2CCN(C(CNC(=O)c3c(F)cccc3F)c3ccc4c(c3)OCO4)CC2)cc1 (centres undefined) | / | / | i | / | -23 | i
Cn1c(SCc2ccc(C(C)(C)C)cc2)nnc1C1COc2ccccc2O1 (centres undefined) | 1 | ? | ? | 21µM* | -2 | i
CCOC(=O)c1c(C)oc2nc(C)nc(NCc3ccc(OC)cc3OC)c12 | / | / | i | / | -14 | i
CCn1cc([N+](=O)[O-])c(C(=O)N2N=C(c3ccc4ccccc4c3)CC2c2cc(Br)ccc2O)n1 (centres undefined) | -61* | ? | ? | ? | 2 | ?
CCC(=NCCc1c(C)[nH]c2ccc(OC(F)(F)F)cc12)C1=C(O)CC(c2ccccc2)CC1=O (centres undefined) | ? | 12µM* | 4.1µM* | ? | -11 | 2.9µM*
CCOc1ccc2[nH]c(=O)c(CN(Cc3ccco3)C(=O)c3cccc(F)c3)cc2c1 | 7 | 2% | i | -3% | 5 | i
COc1ccccc1NC(=O)Cn1nc(-c2ccc3c(c2)OCCO3)ccc1=O | 5 | 4% | i | 0.92µM* | -10 | i
CCOCCCNC(=O)C(c1ccc(Cl)cc1)N1CCN(c2ccccc2)CC1 (centres undefined) | -27 | -9% | i | -4% | -6 | i
COc1cc(C(=O)c2cocc2C(=O)c2ccc3c(c2)OCO3)cc(OC)c1OC | -20 | 1.8µM* | ? | ? | -18 | 1.2µM*
CCN1CCN(c2nnc(-n3cccc3C(=O)NCc3ccccc3OC)s2)CC1 | / | / | i | / | -13 | i
Cc1ccc(CNC(=O)c2ccc3c(=O)c(O)c(-c4ccc(C)cc4)[nH]c3c2)cc1 | 0 | ? | 4.6µM* | ? | -29 | ?
CCOC(=O)c1noc2ncnc(NCc3ccccc3OC)c12 | / | / | i | / | -5 | i
CCOc1ccc(CC(=O)NNC(=S)NC)cc1 | -7 | -56% | i | 1.3µM* | 4 | i
CC(C)(C)C(=O)N1CCN(c2ccc3c(c2)C2CC3CCN2C(=O)OCc2ccccc2)CC1 (centres undefined) | 13 | / | i | / | 6 | i
COc1ccc(C)cc1NC(=O)c1cc(S(=O)(=O)NCCC2=CCCCC2)ccc1F | / | / | i | / | 5 | i
CC(C)(C)[C@H]1C=C(C(=O)NCc2nc3ccccc3[nH]2)O[C@@H](OCc2ccc(CO)cc2)C1 | -23 | 5% | i | -3% | -19 | i
CCOC(=O)c1cccc(NC(=O)c2cc3c(=O)n(Cc4ccccc4)ccc3nc2C)c1 | / | / | i | / | -6 | i
O=C(c1ccc(S(=O)(=O)N2CCCC2)cc1)N1CCN(Cc2ccc3c(c2)OCO3)CC1 | -52* | -4% | i | 1% | -13 | ?
COc1ccc(-c2nn(-c3ccccc3)cc2/C=C(\CC(=O)O)c2nc3ccccc3s2)cc1OC | 15 | 2% | i | 18µM* | 2 | i
COc1ccc(CN2CSC(=S)N(Cc3ccc(OC)cc3)C2)cc1 | -12 | ? | i | ? | 0 | i
CN(C(=O)CCc1nc(-c2ccccc2F)no1)c1ccc(Cl)cc1 | / | / | i | / | -7 | i
CCOc1ccccc1N1CCN(C(=O)c2c(C)noc2C)CC1 | -14 | -1% | i | -23% | -14 | i
COc1ccc(Br)cc1CN1CCC(N2CCCC2)CC1 | -20 | ? | i | 23µM* | -16 | i
COc1ccc(C(CNC(=O)c2oc3ccc(F)cc3c2C)N2CCCCC2)cc1 (centres undefined) | -104* | ? | ? | -16% | -23 | i
COc1ccc(C)cc1NC(=O)CNC(c1ccccc1)c1ccc(C)cc1 (centres undefined) | ? | 2.6µM* | 4.6µM* | ? | -16 | i
COc1cc(Cl)c(NS(=O)(=O)c2ccc(-c3cnc(C4CC4)o3)cc2)c(OC)c1 | / | / | 1.6µM* | / | -24 | 1µM*
CCCN(C(=O)C1CCN(S(=O)(=O)c2c(C)noc2/C=C/c2ccc(C)cc2)CC1)c1ccccc1F | / | / | / | / | -1 | /

Assay outcomes deposited in PubChem by National Center for Advancing Translational Sciences (NCATS).
